Source: paper PMC7826789 (International Journal of Molecular Sciences, 2021)

**Q.** How did the Kinases covered (ERN1) turn out when `Cc1ccc(CNC(=O)N2CCC[C@]3(CCN(Cc4ccc(Cl)c(Cl)c4)C3)C2)cc1` [GSK2850163] was run?
**A.** The Kinases covered was “ERN1”.

**Q.** For `CCCNC(=O)c1ccc(Nc2ncc(C(F)(F)F)c(Nc3ccccc3C(C)=O)n2)c(Br)c1` [BI00801818], which Kinases covered (FAK) is on record?
**A.** Its Kinases covered is “FAK”.

**Q.** For `CNC(=O)c1c(F)cccc1Nc1nc(Nc2cc3c(cc2OC)CCN3C(=O)CN(C)C)nc2[nH]ccc12` [GSK1838705], which Kinases covered (FER) is on record?
**A.** Its Kinases covered is “FER”.

**Q.** How did the Kinases covered (FER) turn out when `CCc1cc(Nc2nccc(-c3c(-c4ccc(OC)c(C(=O)Nc5c(F)cccc5F)c4)nc4ccccn34)n2)c(OC)cc1N1CCC(N2CCN(S(C)(=O)=O)CC2)CC1` [GSK1904529] was run?
**A.** The Kinases covered was “FER”.

**Q.** What about the Kinases covered (FRK) of the same molecule?
**A.** Its Kinases covered is “FRK”.

**Q.** Which Kinases covered (FGFR1) does the source give for `COc1cc(OC)cc(-c2cc3cnc(N)nc3nc2NC(=O)NC(C)(C)C)c1` [PFE-PKIS 3] here?
**A.** The Kinases covered was “FGFR1”.

**Q.** How did the Kinases covered (FLT3) turn out when `Cn1ccc2ncnc(Oc3ccc(NC(=O)Nc4ccccc4)cc3)c21` [TPKI-69] was run?
**A.** The Kinases covered was “FLT3”.

**Q.** `COc1cc2c(cc1OC)C(=C(Nc1ccccc1)c1cccc(CN)c1)C(=O)N2` [BIBF0846CL] was tested. Which Kinases covered (FLT3) did it give?
**A.** Its Kinases covered is “FLT3”.

**Q.** `COc1cc(N2CCN(C)CC2)ccc1Nc1ncc2c(n1)N(C)c1ccccc1C(=O)N2` [XMD8-87] was tested. Which Kinases covered (FRK) did it give?
**A.** Its Kinases covered is “FRK”.

**Q.** How did the Kinases covered (GSG2) turn out when `c1ccc(-c2cc3ccncc3cc2OC2CCNCC2)cc1` [GSK1122999] was run?
**A.** The Kinases covered was “GSG2”.

**Q.** What about the Kinases covered (IKBKB) of the same molecule?
**A.** The Kinases covered was “IKBKB”.

**Q.** How did the Kinases covered (HCK) turn out when `COc1cc2ncnc(Nc3cccc(Cl)c3F)c2cc1O[C@H]1CC[C@H]([C@@H]2NCCNC2=O)CC1` [BI00133844] was run?
**A.** The Kinases covered was “HCK”.

**Q.** For `COc1ccc2c(-c3ccnc(Nc4cccc(OC(F)(F)F)c4)n3)cnn2n1` [GW810372X], which Kinases covered (HIPK1) is on record?
**A.** The Kinases covered was “HIPK1”.

**Q.** Which Kinases covered (HIPK2) does the source give for `CCOc1ccc2c(-c3ccnc(Nc4cccc(C(F)(F)F)c4)n3)cnn2n1` [GW811761X] here?
**A.** The Kinases covered was “HIPK2”.

**Q.** And the Kinases covered (HIPK3)?
**A.** Its Kinases covered is “HIPK3”.

**Q.** How did the Kinases covered (HIPK4) turn out when `COC[C@@H](C)N[C@H]1CC[C@H](Nc2cc(-c3cccc(NCC4(C#N)CCOCC4)n3)c(Cl)cn2)CC1` [NVP-2] was run?
**A.** The Kinases covered was “HIPK4”.

**Q.** How did the Kinases covered (Haspin) turn out when `CCCc1cc(N2CCCN(C)CC2)nc2sc3c(N)ncnc3c12` [BI00604564] was run?
**A.** Its Kinases covered is “Haspin”.

**Q.** `CCC(NN(C)C)=C1C(=O)Nc2ccc(C(C)=O)cc21` [BI00036838] was tested. Which Kinases covered (ICK) did it give?
**A.** The Kinases covered was “ICK”.

**Q.** Which Kinases covered (ICK) does the source give for `Cc1cc(NC(=O)c2cccc(NC(=O)/C=C/CN(C)C)c2)ccc1Nc1nccc(-c2cccnc2)n1` [JNK-IN-7] here?
**A.** Its Kinases covered is “ICK”.
